Measured values: ChEMBL document CHEMBL1961873, “Compounds: GSK PKIS; Assays: Nanosyn kinase panel” (2012)

What was measured:
[1] = target: MAP/microtubule affinity-regulating kinase 3 (Homo sapiens) (UniProt P27448); settings: at 1 µM;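 note: reported values are averaged percent inhibition of MARK3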
[2] = target: T1, MAP/microtubule affinity-regulating kinase 4 (Homo sapiens) (UniProt Q96L34); settings: at 0.1 µM
T1 sequence (whole entry): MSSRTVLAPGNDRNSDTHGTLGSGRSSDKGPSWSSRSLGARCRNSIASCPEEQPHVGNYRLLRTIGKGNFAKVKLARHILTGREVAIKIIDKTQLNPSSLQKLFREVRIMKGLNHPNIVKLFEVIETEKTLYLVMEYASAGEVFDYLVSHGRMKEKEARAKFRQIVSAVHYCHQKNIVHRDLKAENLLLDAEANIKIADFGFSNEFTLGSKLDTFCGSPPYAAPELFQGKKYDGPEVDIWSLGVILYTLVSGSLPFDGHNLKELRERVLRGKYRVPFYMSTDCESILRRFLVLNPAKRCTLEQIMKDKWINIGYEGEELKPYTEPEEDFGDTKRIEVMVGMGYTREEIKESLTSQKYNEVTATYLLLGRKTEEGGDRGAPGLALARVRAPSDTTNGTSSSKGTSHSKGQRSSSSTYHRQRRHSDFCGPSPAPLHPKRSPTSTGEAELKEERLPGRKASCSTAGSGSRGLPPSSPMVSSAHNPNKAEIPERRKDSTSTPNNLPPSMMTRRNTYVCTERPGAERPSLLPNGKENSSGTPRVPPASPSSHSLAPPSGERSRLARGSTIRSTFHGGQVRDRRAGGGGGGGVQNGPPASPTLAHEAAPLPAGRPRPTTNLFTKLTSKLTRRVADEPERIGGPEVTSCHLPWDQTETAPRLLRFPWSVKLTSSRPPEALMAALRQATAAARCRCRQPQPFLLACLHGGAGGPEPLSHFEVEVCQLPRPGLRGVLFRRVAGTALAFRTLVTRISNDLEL

[3] = target: T1, MAP/microtubule affinity-regulating kinase 4 (Homo sapiens); settings: at 1 µM
[4] = target: Maternal embryonic leucine zipper kinase (Homo sapiens) (UniProt Q14680); settings: at 0.1 µM
[5] = target: Maternal embryonic leucine zipper kinase (Homo sapiens) (UniProt Q14680); settings: at 1 µM
[6] = target: MAP kinase-interacting serine/threonine-protein kinase 1 (Homo sapiens) (UniProt Q9BUB5); settings: at 0.1 µM
[7] = target: MAP kinase-interacting serine/threonine-protein kinase 1 (Homo sapiens) (UniProt Q9BUB5); settings: at 1 µM
[8] = target: MAP kinase-interacting serine/threonine-protein kinase 2 (Homo sapiens) (UniProt Q9HBH9); settings: at 0.1 µM
[9] = target: MAP kinase-interacting serine/threonine-protein kinase 2 (Homo sapiens) (UniProt Q9HBH9); settings: at 1 µM
[10] = target: Serine/threonine-protein kinase MARK2 (Homo sapiens) (UniProt Q7KZI7); settings: at 0.1 µM
[11] = target: Serine/threonine-protein kinase MARK2 (Homo sapiens) (UniProt Q7KZI7); settings: at 1 µM
[12] = target: PAS domain-containing serine/threonine-protein kinase (Homo sapiens) (UniProt Q96RG2); settings: at 0.1 µM
[13] = target: PAS domain-containing serine/threonine-protein kinase (Homo sapiens) (UniProt Q96RG2); settings: at 1 µM
[14] = target: Phosphorylase b kinase gamma catalytic chain, skeletal muscle/heart isoform (Homo sapiens) (UniProt Q16816); settings: at 0.1 µM
[15] = target: Phosphorylase b kinase gamma catalytic chain, skeletal muscle/heart isoform (Homo sapiens) (UniProt Q16816); settings: at 1 µM
[16] = target: T2, Phosphorylase b kinase gamma catalytic chain, liver/testis isoform (Homo sapiens) (UniProt P15735); settings: at 0.1 µM
T2 sequence (whole entry): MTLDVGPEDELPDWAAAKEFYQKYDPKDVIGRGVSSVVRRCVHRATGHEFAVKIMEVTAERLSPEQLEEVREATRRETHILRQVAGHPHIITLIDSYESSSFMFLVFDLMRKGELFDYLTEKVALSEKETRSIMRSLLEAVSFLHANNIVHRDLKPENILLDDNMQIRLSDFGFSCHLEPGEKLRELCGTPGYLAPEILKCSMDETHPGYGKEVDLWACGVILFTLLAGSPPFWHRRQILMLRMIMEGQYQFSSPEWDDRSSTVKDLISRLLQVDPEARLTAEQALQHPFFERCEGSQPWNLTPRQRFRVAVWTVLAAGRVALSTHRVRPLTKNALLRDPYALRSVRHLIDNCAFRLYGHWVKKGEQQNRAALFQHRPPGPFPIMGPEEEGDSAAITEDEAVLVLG

[17] = target: T2, Phosphorylase b kinase gamma catalytic chain, liver/testis isoform (Homo sapiens); settings: at 1 µM
[18] = target: Serine/threonine-protein kinase pim-1 (Homo sapiens) (UniProt P11309); settings: at 0.1 µM
[19] = target: Serine/threonine-protein kinase pim-1 (Homo sapiens) (UniProt P11309); settings: at 1 µM
[20] = target: Serine/threonine-protein kinase pim-2 (Homo sapiens) (UniProt Q9P1W9); settings: at 0.1 µM;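 note: reported value is the mean percent inhibition of PIM2, measured in the GSK PKIS kinase inhibitor set screen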
Chain of Serine/threonine-protein kinase pim-2 (Homo sapiens) (Q9P1W9 whole entry, looked up): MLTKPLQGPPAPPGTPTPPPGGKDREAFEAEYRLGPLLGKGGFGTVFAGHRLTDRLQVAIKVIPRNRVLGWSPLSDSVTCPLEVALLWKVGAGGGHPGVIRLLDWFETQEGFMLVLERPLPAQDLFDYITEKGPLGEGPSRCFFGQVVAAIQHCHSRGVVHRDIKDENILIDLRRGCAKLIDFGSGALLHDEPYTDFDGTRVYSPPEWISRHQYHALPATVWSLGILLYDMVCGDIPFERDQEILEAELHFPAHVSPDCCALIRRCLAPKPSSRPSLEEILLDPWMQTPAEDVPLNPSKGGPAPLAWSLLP

Chain of MAP kinase-interacting serine/threonine-protein kinase 2 (Homo sapiens) (Q9HBH9 whole entry, looked up): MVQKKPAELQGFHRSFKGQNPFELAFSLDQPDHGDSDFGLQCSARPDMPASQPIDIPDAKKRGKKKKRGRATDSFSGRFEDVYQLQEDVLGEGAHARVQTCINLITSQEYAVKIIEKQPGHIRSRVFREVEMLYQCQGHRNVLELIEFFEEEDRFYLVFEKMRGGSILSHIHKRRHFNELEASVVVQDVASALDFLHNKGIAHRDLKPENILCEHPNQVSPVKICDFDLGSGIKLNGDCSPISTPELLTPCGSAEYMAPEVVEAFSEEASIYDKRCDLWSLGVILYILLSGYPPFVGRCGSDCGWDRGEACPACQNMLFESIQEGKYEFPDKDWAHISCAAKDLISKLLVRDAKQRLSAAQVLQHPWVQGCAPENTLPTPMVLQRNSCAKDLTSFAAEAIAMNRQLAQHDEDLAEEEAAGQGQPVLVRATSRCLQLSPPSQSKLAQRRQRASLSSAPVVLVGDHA
Chain of Phosphorylase b kinase gamma catalytic chain, skeletal muscle/heart isoform (Homo sapiens) (Q16816 whole entry, looked up, canonical isoform): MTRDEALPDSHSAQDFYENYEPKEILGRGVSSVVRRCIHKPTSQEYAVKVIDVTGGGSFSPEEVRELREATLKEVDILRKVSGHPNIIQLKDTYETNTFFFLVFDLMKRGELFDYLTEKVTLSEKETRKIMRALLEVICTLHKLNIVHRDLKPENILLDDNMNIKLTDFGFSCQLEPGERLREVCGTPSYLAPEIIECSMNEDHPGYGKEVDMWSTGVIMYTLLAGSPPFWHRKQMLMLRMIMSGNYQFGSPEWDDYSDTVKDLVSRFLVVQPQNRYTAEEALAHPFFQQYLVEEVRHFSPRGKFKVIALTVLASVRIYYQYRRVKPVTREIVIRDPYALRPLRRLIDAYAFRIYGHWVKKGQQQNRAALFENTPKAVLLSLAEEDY
Chain of Serine/threonine-protein kinase pim-1 (Homo sapiens) (P11309 whole entry, looked up): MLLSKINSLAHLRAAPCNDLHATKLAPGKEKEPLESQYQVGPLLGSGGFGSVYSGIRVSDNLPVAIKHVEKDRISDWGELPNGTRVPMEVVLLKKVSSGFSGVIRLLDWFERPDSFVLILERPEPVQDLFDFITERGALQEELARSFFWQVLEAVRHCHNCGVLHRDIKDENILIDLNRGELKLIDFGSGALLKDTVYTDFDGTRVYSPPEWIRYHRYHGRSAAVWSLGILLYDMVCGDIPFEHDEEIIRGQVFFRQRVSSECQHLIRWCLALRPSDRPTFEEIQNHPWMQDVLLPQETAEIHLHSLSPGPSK
Chain of PAS domain-containing serine/threonine-protein kinase (Homo sapiens) (Q96RG2 whole entry, the tested form may be a part, canonical isoform): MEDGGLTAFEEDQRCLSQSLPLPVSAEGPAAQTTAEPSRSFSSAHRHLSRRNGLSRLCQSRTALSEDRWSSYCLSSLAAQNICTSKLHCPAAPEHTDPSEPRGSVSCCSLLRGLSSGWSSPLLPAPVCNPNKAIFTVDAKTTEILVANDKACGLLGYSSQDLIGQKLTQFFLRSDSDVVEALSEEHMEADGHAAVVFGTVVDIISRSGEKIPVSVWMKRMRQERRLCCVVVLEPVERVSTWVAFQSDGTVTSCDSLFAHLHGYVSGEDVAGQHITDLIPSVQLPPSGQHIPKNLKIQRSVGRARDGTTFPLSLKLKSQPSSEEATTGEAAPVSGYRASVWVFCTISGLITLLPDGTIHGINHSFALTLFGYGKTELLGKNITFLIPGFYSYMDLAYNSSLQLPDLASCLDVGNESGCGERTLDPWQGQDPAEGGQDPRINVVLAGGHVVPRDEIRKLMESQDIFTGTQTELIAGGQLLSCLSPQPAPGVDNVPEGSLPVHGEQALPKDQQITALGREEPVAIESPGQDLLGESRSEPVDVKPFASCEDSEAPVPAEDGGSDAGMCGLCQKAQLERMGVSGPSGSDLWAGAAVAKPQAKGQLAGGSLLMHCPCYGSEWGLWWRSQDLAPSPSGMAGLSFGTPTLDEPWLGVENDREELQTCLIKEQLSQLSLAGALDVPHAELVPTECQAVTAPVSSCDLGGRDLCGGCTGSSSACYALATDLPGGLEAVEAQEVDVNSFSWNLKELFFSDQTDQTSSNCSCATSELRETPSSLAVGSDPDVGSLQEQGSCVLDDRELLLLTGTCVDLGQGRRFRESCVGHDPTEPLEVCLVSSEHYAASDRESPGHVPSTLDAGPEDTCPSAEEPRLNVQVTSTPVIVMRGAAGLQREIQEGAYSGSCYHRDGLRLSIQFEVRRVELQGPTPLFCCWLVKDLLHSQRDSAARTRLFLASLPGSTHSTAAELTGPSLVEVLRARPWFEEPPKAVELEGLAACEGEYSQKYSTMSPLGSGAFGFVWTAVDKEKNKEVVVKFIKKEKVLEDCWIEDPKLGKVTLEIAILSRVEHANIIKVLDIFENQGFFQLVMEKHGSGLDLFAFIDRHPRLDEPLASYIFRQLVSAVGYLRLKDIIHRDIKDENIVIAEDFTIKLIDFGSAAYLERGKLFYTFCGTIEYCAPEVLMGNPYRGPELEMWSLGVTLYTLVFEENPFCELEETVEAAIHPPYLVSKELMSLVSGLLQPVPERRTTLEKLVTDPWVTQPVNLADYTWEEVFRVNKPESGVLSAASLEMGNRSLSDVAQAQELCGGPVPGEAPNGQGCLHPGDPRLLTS
Chain of MAP kinase-interacting serine/threonine-protein kinase 1 (Homo sapiens) (Q9BUB5 whole entry, looked up): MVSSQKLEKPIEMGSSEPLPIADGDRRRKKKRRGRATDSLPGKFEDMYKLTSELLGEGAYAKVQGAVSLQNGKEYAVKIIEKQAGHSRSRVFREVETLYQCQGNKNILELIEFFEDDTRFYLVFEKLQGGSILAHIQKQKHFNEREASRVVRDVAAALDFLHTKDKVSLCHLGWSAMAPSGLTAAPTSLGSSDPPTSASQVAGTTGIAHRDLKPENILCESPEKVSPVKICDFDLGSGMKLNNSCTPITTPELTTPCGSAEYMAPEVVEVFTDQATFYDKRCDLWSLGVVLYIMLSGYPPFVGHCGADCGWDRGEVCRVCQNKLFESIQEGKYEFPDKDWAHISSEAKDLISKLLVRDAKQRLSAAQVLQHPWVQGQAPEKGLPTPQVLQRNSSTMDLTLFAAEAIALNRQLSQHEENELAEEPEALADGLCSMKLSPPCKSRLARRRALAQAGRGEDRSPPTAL
Chain of Serine/threonine-protein kinase MARK2 (Homo sapiens) (Q7KZI7 whole entry, the tested form may be a part): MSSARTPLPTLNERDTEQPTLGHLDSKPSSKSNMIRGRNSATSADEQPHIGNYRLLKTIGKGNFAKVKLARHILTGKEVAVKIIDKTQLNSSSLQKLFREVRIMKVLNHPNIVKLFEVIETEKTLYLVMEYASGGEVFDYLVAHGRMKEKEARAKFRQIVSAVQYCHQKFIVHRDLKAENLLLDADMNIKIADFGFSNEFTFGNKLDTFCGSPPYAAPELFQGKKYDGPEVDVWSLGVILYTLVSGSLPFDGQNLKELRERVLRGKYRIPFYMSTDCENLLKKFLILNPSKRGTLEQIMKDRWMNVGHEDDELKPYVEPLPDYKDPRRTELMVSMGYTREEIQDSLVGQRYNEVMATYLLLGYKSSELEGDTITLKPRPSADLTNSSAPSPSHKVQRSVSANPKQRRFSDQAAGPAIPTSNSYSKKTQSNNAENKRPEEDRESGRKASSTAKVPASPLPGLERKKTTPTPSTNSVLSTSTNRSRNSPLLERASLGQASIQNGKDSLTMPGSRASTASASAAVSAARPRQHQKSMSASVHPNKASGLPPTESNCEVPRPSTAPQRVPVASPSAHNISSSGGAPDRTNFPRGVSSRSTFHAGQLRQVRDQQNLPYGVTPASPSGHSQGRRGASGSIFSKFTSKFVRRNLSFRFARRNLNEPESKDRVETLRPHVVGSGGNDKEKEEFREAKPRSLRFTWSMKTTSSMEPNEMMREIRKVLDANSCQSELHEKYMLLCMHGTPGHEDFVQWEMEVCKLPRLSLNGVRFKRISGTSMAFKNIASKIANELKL
Chain of MAP/microtubule affinity-regulating kinase 3 (Homo sapiens) (P27448 whole entry, looked up): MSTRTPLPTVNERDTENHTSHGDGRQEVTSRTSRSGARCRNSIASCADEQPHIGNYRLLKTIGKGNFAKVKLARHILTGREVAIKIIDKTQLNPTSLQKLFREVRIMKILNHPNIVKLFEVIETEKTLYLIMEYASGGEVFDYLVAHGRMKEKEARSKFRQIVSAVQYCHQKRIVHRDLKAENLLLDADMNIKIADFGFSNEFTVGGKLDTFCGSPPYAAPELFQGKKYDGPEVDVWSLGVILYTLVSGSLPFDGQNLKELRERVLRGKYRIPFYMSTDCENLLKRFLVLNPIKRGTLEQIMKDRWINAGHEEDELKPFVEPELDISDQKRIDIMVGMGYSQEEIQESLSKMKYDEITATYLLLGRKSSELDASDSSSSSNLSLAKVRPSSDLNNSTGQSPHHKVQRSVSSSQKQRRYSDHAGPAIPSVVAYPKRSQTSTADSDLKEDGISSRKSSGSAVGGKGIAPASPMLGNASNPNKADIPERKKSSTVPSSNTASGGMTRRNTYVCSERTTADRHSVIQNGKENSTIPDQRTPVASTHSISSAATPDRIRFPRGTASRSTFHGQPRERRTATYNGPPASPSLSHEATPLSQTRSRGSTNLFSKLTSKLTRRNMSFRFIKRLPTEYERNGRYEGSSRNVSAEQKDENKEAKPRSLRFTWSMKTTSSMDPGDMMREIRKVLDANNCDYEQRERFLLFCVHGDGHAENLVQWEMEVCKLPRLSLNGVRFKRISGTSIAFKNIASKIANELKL

Row | SMILES | inhibition [1] | inhibition [2] | inhibition [3] | inhibition [4] | inhibition [5] | inhibition [6] | inhibition [7] | inhibition [8] | inhibition [9] | inhibition [10] | inhibition [11] | inhibition [12] | inhibition [13] | inhibition [14] | inhibition [15] | inhibition [16] | inhibition [17] | inhibition [18] | inhibition [19] | inhibition [20]
1 | c1cnn2ncc(-c3ccnc(Nc4ccc5c(c4)OCCO5)n3)c2c1 | 24.8% | 3.11% | 16.4% | 11.6% | 51.6% | 3.95% | 14.5% | 4.36% | 25.9% | 0.05% | 14.3% | -0.33% | 0.82% | 5.46% | 27.6% | 7.04% | 17.1% | 0.98% | 7.95% | 0.25%
2 | COc1cccc(-n2ncc3c(N/N=C/c4cccc(F)c4)ncnc32)c1 | -1.64% | 1.82% | 5.56% | 4.24% | 11% | 2.81% | 11.8% | 1.92% | 6.42% | 0.05% | 2.5% | -0.33% | -1.6% | 5.06% | 9% | 2.06% | 1.7% | -0.24% | 0.52% | -3.26%
3 | NS(=O)(=O)c1ccc(N/N=C2\C(=O)Nc3ccc(C(=O)NCCc4c[nH]cn4)cc32)cc1 | 49.1% | 11.8% | 56.3% | 82% | 98% | 2.81% | 4.11% | 1.48% | 4.85% | 7.88% | 40.4% | 0.48% | -3.06% | 14.2% | 58.7% | 8.35% | 24% | 10.5% | 51.7% | 3.79%
4 | Cn1cc(C=C2C(=O)Nc3cccnc32)c2ccccc21 | 7.16% | 1.67% | 6.49% | 4.43% | 23.5% | 3.06% | 15.5% | 1.53% | 15.3% | 1.17% | 5.73% | -0.07% | -2.27% | 4.46% | 20.8% | 2.23% | 2.8% | 1.3% | 10.4% | 0.38%
5 | Cc1nn(C)c2cc(N(C)c3ccnc(Nc4cccc(S(N)(=O)=O)c4)n3)ccc12 | -2.37% | 1.36% | 0.82% | 4.84% | 5% | 1.93% | 6.83% | 2.38% | 7.27% | -0.09% | 1.25% | -0.56% | -0.33% | 3.53% | 8.04% | 2.44% | 2.5% | 1.18% | 0.82% | 0.22%
6 | NCc1ccc(-c2nc(-c3ccc(Cl)c(O)c3)c(-c3ccncc3)[nH]2)cc1 | 5.09% | 0.06% | 2.57% | 0.75% | -1.02% | -2.18% | 6.58% | 1.14% | 4.8% | -0.38% | 2.58% | 0.34% | -0.1% | 0.14% | 3.18% | 0.02% | -1.08% | 1.18% | 0.18% | -0.05%
7 | N#Cc1c(NC(=O)c2cccc3ccccc23)sc2c1CCCC2 | 0.94% | 2.49% | 1.96% | 4.2% | 7.39% | 1.49% | 4.73% | 1.09% | 1.55% | 0.64% | 1.22% | -0.47% | -1.11% | 8.32% | 5.08% | 2.74% | 1.46% | 0.51% | 0.27% | -0.34%
